Source: PubChem BioAssay (The Scripps Research Institute Molecular Screening Center)
hgDAF12 agonist: H. glycines DAF-12 receptor agonists, primary screen, cell-based, luminescence, HEK293, GAL4 fusion, UAS-luciferase. Nuclear hormone receptor DAF-12 (Heterodera glycines), GAL4 fusion. HEK293 GAL4-hgDAF12 UAS-luciferase reporter, agonist luminescence; normalized to butyrate control. activation, % at 6.8 µM. 370,000 tested, 1.8% active. AID 687014, 2013;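 active = activation above a cutoff set at the mean of all screened compounds plus 3 SD, cut at about 10% in these data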;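 note: 0% = DMSO wells and 100% = sodium butyrate wells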
DAX1 inh-1: DAX1 (NR0B1) inhibitors on StAR promoter, primary screen, cell-based, luminescence, SF-1 (NR5A1), full-length DAX-1. HEK293T StAR-luciferase reporter, SF-1/DAX-1 repression relief. inhibition, % at 6.8 µM. 370,000 tested, 1.1% active. AID 652010, 2013;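 active = inhibition above the mean over all tested compounds plus 3 SD, cut at about 3.6% in these data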;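 note: 0% = DAX-1 cells with DMSO and 100% = cells lacking DAX-1 with DMSO; higher inhibition means more luminescence from relief of DAX-1 repression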
hcDAF-12 act: H. contortus DAF-12 nuclear receptor activators, primary screen, cell-based, luminescence, HEK293, lit1-tk-luc reporter | HEK293 hcDAF-12 lit1-tk-luc reporter; 0% DMSO, 100% Δ7-dafachronic acid | activation, % at 6.8 µM | 370,000 tested, 1.4% active;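 active = activation above the mean of all tested compounds plus 3 SD, cut at about 5.5% in these data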;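 note: 100% = response to 3 µM Δ7-dafachronic acid high control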
DAX1 inh-2: DAX1 (NR0B1) inhibitors, primary screen, cell-based, HEK293, Gal4-DAX1, luciferase luminescence; HEK293 Gal4-DAX1 luciferase reporter; inhibition, % at 6.75 µM; 340,000 tested, 0.99% active;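 active = inhibition above the mean over all tested compounds plus 3 SD, cut at about 4.2% in these data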;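 note: 0% = DAX1-transfected cells with DMSO and 100% = empty-vector control cells with DMSO; inhibition shows as a rise in luminescence from relieved DAX1 repression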
ssDAF12 agonist: S. stercoralis DAF-12 nuclear receptor activators, primary screen, cell-based, luminescence, HEK293, GRIP1 co-expression, lit1-tk-luc; 370,000 tested, 1% active; HEK293 ssDAF-12/GRIP1 lit1-tk-luc reporter; % of 3 µM dafachronic acid response; Nuclear hormone receptor DAF-12 (Strongyloides stercoralis); AID 652126, 2013; activation, % at 6.8 µM;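 active = activation above the mean over all tested compounds plus 3 SD, cut at about 0.9% in these data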;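 note: 0% = DMSO-only wells and 100% = 3 µM delta7-dafachronic acid wells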
DAX1 inh confirm: DAX1 (NR0B1) inhibitors relieving SF-1 repression, confirmation, cell-based, luminescence, HEK293T, full-length DAX-1, SF-1 activated StAR promoter | shares compounds with DAX1 inh-1 | HEK293T StAR-promoter luciferase reporter, SF-1/DAX-1 repression | inhibition, % at 6.8 µM | 2,400 tested, 87% active | AID 652134, 2013;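 active = inhibition above the average of every tested compound plus 3 SD, cut at about 3.8% in these data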;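 note: 0% = DAX-1 cells with DMSO and 100% = no DAX-1 control cells with DMSO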
SF1 AF2mut Luc: StAR reporter signal changes without DAX1, counter-screen for DAX1 inhibitor project, cell-based, luminescence, AF-2 mutant SF-1, transactivation; 2,400 tested, 78% active; inhibition, % at 6.8 µM; HEK293 StAR-luciferase, SF-1 AF2 mutant; AID 652136, 2013; shares compounds with DAX1 inh-1;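 active = inhibition above the mean of all tested compounds plus 3 SD, cut at about 3% in these data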;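 note: 0% = DAX-1 transfected cells with DMSO and 100% = cells without DAX-1 with DMSO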
LXRb hcDAF ctr: LXR agonists, Gal4 luciferase reporter, confirmation, counter-screen for hcDAF-12 agonist project, cell-based, luminescence, HEK293, H. contortus campaign; HEK293 Gal4-LXR tk-luc reporter, 24 h; normalized: DMSO 0%, positive control 100%; 3,400 tested, under 10 active; shares compounds with hcDAF-12 act; activation, % at 6.8 µM;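 active = mean percent activation of the reporter above a cutoff set as the average over tested compounds plus their standard deviation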
Target sequence (P55055 whole entry, looked up, the tested form may be a part): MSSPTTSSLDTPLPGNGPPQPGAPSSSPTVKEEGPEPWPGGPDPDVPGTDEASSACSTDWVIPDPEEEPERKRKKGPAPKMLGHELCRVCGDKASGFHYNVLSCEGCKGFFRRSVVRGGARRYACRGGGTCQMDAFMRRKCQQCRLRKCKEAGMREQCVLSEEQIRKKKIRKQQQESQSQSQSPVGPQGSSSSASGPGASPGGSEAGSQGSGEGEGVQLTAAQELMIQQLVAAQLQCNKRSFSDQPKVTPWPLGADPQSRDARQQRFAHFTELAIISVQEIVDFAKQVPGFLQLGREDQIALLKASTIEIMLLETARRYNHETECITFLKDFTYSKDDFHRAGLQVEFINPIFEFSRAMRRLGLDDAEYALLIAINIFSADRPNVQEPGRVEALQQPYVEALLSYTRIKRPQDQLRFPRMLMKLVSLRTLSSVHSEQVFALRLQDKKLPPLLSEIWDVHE
hcDAF12 conf: H. contortus DAF-12 receptor agonists, confirmation, cell-based, luminescence, HEK293, lit1-tk-luc, triplicate. HEK293 hcDAF-12 lit1-tk-luc reporter; % of Δ7-dafachronic acid response. activation, % at 6.8 µM. AID 743032, 2013. 3,400 tested, 61% active. shares compounds with hcDAF-12 act;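 active = mean activation across triplicate tests above the threshold derived from the earlier primary screen, cut at about 5.5% in these data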;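 note: 0% = DMSO only wells and 100% = 3 µM Δ7-dafachronic acid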
hgDAF12 ag: H. glycines DAF-12 receptor agonists, confirmation, cell-based, luminescence, HEK293, GAL4-LBD fusion | shares compounds with hgDAF12 agonist | HEK293 GAL4-hgDAF12 luciferase reporter, agonist mode; percent of butyrate response | activation, % at 6.8 µM | 3,300 tested, 80% active;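 active = mean activation over triplicate wells above the hit cutoff derived from the earlier primary screen, cut at about 11% in these data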;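 note: 0% = DMSO low control and 100% = 2 mM sodium butyrate high control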
LXR ag 2: LXR agonists, Gal4 luciferase reporter, confirmation, counter-screen for hgDAF-12 agonist project, cell-based, luminescence, HEK293, H. glycines campaign. shares compounds with hgDAF12 agonist. 24 h. activation, % at 6.8 µM. 3,300 tested, under 10 active;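 active = mean activation of the triplicate above a set limit carried over from the primary screen, none filed active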
The depositor's hits bear a star; . = no result given. This is a sample that favours compounds with a hit; in the whole collection about 4.1% have one here.

SMILES	hgDAF12 agonist	DAX1 inh-1	hcDAF-12 act	DAX1 inh-2	ssDAF12 agonist	DAX1 inh confirm	SF1 AF2mut Luc	LXRb hcDAF ctr	hcDAF12 conf	hgDAF12 ag	LXR ag 2
COc1cc(OC)c(C(=O)O/N=C(\N)c2ccccn2)cc1OC	2	0	-2	1	-1	.	.	.	.	.	.
O=C(C1=NN(c2ccccc2)C2C(=O)N(c3ccccc3Cl)C(=O)C12)c1ccccc1 (centres undefined)	3	0	2	1	-1	.	.	.	.	.	.
Cc1cccnc1NC(=S)NC(=O)c1cccs1	18*	7.2*	14*	4	2.2*	14*	10*	1	15*	17*	1
Cc1cc(N(C)C)ccc1N=Nc1ccc2ncccc2c1	15*	5.2*	13*	5.5*	1.7*	18*	7.6*	1	13*	18*	1
CC1CN(S(=O)(=O)c2cccc(C(=O)NCc3ccccn3)c2)CC(C)O1 (centres undefined)	-1	0	0	1	-2	.	.	.	.	.	.
CN(C)c1ccc(N=Nc2ccc3ncccc3c2)cc1	20*	9.3*	6.0*	5.8*	1.5*	22*	7.3*	.	.	21*	1
COc1ccc(/C=N/NC(=S)Nc2ccccc2)cc1	26*	7.7*	3	1	-1	10*	5.8*	.	.	15*	1
O=c1c(-c2ccco2)nc2ccccc2n1C(c1ccccc1)c1nc2ccccc2[nH]1 (centres undefined)	16*	4.7*	5	.	0	3	2	.	.	10	0
CCc1sc(C(=O)N2CCc3ccccc32)cc1C	33*	6.3*	10*	2	3.5*	11*	6.6*	1	7.2*	21*	1
COc1ccc(-c2nc3c(s2)CN(S(C)(=O)=O)CC3)cc1OC	1	0	1	2	-1	.	.	.	.	.	.
CC(C)(C)N(Cc1ccccc1)C(=O)COC(=O)c1cccc([N+](=O)[O-])c1	-2	0	-1	-1	-1	.	.	.	.	.	.
N/C(=N\OC(=O)COc1ccc(Cl)cc1Cl)c1ccccn1	16*	5.3*	6.4*	-1	0	19*	7.2*	.	.	15*	1
Cc1noc(C(=O)Nc2cccc(Cl)c2)c1Cl	6	0	3	3	1	.	.	.	.	.	.
Cc1cc(/C=C(\C#N)C(=O)Nc2ccccc2F)c(C)[nH]1	17*	12*	5	2	0	15*	5.5*	.	.	16*	1
O=C(CCCc1cccs1)Nc1ccc2c(c1)OCO2	22*	5.5*	3	6.0*	1	9.7*	6.7*	.	.	14*	1
O=C(/C=C/c1ccco1)NCc1ccc2c(c1)OCO2	2	1	0	-1	-2	.	.	.	.	.	.
O=C1c2ccccc2NC(c2ccc(Cl)cc2Cl)N1O (centres undefined)	2	0	2	1	-1	.	.	.	.	.	.
Fc1cccc(Cc2c(-c3ccc(Cl)cc3)nc3ccc(Br)cn23)c1	18*	4.7*	4	.	-1	2	1	.	.	1	0
CCCn1c(NC(=O)c2ccc(C)cc2)nc2ccccc21	4	0	-1	0	-1	.	.	.	.	.	.
CC1Cc2ccccc2N1C1=CC(=O)CCC1 (centres undefined)	-2	-1	-2	0	-2	.	.	.	.	.	.
COCc1ccc(C(=O)NC2CCCc3c2cnn3-c2ccc(C)c(C)c2)o1 (centres undefined)	-6	-3	-5	-2	-1	.	.	.	.	.	.
Cc1ccc2nc(-c3ccc(NC(=O)COC(=O)c4ccc(=O)[nH]c4)cc3)sc2c1	22*	8.4*	11*	1	1.2*	14*	8.5*	2	11*	23*	1
Cc1nc2nc(-c3ccccc3)cn2nc1C	14*	4.8*	6.2*	3	0	11*	5.1*	.	.	12*	1
O=C(CSc1nnc(-c2ccncc2)n1-c1ccccc1)Nc1ccc2c(c1)OCCO2	-4	0	0	.	-1	.	.	.	.	.	.
CC(=O)c1cccc(NC(=O)c2cc(C(C)C)on2)c1	17*	5.2*	5	0	0	11*	8.0*	.	.	10*	1
CCc1ccc(NC(=O)c2noc3c2CCCCC3)cc1	15*	5.7*	5	4.8*	1.2*	16*	9.0*	.	.	20*	1
O=C(COC(=O)c1ccc(OC(F)F)cc1)NCC1CCCO1 (centres undefined)	4	-2	-1	1	-1	.	.	.	.	.	.
